# Data reported in PMC11006913.
# What was measured:
# Experiment in all cases: PBM; 200 nM protein, PBS
# Details in all cases: dsDNA, one strand shown
# [1] = target: MSX2 (Homo sapiens, UniProt P35548 130-214)
# [2] = target: MSX2 (Homo sapiens, UniProt P35548 130-214, F161Y)
# [3] = target: ALX3 (Homo sapiens, UniProt O95076 139-225)
# [4] = target: HOXC10 (Homo sapiens, UniProt Q9NYD6 254-340, K271E)
# [5] = target: HOXD13 (Homo sapiens, UniProt P35453 263-343, T313A)
# [6] = target: T1, SIX6 (Homo sapiens, UniProt O95475 114-200, L167V)
# T1 sequence: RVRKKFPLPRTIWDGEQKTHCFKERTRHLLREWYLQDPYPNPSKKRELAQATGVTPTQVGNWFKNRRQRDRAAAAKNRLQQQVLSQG
# [7] = target: PROP1 (Homo sapiens, UniProt O75360 56-141)
# [8] = target: PROP1 (Homo sapiens, UniProt O75360 56-141, R99H)
# [9] = target: PROP1 (Homo sapiens, UniProt O75360 56-141, F88S)
# [10] = target: T2, NKX2-4 (Homo sapiens, UniProt Q9H2Z4 175-261, R246Q)
# T2 sequence: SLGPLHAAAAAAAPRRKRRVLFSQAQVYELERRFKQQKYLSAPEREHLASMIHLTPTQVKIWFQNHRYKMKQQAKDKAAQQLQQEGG
# [11] = target: T3, PAX4 (Homo sapiens, UniProt O43316 9-242, F177Y)
# T3 sequence: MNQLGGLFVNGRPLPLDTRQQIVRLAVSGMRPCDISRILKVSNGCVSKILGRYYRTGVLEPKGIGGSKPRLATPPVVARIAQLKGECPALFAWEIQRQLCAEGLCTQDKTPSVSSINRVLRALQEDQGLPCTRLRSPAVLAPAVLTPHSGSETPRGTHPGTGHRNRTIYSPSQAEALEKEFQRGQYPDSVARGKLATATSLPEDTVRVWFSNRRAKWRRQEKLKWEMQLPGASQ
# Sequence of MSX2 (Homo sapiens, UniProt P35548 130-214, F161Y) (P35548 130-214 F161Y): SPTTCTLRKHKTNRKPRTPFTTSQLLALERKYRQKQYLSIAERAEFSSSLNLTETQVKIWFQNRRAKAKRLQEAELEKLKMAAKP
# Sequence of PROP1 (Homo sapiens, UniProt O75360 56-141, F88S) (O75360 56-141 F88S): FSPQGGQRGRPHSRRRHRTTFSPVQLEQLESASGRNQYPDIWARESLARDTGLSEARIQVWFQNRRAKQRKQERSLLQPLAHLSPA
# Sequence of MSX2 (Homo sapiens, UniProt P35548 130-214) (P35548 130-214): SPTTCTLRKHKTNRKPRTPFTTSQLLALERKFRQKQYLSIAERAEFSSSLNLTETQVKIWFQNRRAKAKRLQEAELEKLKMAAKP
# Sequence of ALX3 (O95076 139-225): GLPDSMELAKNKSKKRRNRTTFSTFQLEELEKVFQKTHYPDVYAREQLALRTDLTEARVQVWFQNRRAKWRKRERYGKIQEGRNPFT
# Sequence of PROP1 (Homo sapiens, UniProt O75360 56-141, R99H) (O75360 56-141 R99H): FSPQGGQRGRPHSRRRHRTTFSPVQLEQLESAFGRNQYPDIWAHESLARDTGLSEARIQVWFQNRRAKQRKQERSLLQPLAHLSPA
# Sequence of PROP1 (Homo sapiens, UniProt O75360 56-141) (O75360 56-141): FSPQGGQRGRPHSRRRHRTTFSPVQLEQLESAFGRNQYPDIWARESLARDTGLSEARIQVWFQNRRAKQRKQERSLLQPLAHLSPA
# Sequence of HOXC10 (Q9NYD6 254-340 K271E): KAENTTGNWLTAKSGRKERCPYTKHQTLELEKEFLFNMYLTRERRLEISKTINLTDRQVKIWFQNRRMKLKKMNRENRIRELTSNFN
# Sequence of HOXD13 (P35453 263-343 T313A): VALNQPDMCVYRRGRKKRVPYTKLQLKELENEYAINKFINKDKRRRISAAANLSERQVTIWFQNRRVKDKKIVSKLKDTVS
sequence,measurement,setting,value
CAATCCGA,binding signal,[1],"10.8 upbm affinity estimate (log intensity, higher = more binding, comparable within an allelic series)"
same,binding signal,[2],"10.8 upbm affinity estimate (log intensity, higher = more binding, comparable within an allelic series)"
AAAAATAA,binding signal,[3],"9.76 upbm affinity estimate (log intensity, higher = more binding, comparable within an allelic series)"
AAACGATC,binding signal,[1],"10.9 upbm affinity estimate (log intensity, higher = more binding, comparable within an allelic series)"
same,binding signal,[2],"10.8 upbm affinity estimate (log intensity, higher = more binding, comparable within an allelic series)"
ATTTTTGG,binding signal,[1],"10.7 upbm affinity estimate (log intensity, higher = more binding, comparable within an allelic series)"
same,binding signal,[2],"10.6 upbm affinity estimate (log intensity, higher = more binding, comparable within an allelic series)"
GCGATATA,binding signal,[1],"10.6 upbm affinity estimate (log intensity, higher = more binding, comparable within an allelic series)"
same,binding signal,[2],"10.5 upbm affinity estimate (log intensity, higher = more binding, comparable within an allelic series)"
ACCGATAA,binding signal,[1],"11.2 upbm affinity estimate (log intensity, higher = more binding, comparable within an allelic series)"
same,binding signal,[2],"11.1 upbm affinity estimate (log intensity, higher = more binding, comparable within an allelic series)"
GAATAAAA,binding signal,[1],"11 upbm affinity estimate (log intensity, higher = more binding, comparable within an allelic series)"
same,binding signal,[2],"10.9 upbm affinity estimate (log intensity, higher = more binding, comparable within an allelic series)"
CACATAAA,binding signal,[4],"11.3 upbm affinity estimate (log intensity, higher = more binding, comparable within an allelic series)"
same,binding signal,[5],"11.6 upbm affinity estimate (log intensity, higher = more binding, comparable within an allelic series)"
ATTGCCAC,binding signal,[1],"11 upbm affinity estimate (log intensity, higher = more binding, comparable within an allelic series)"
same,binding signal,[2],"11 upbm affinity estimate (log intensity, higher = more binding, comparable within an allelic series)"
AAGCAAAT,binding signal,[1],"11.3 upbm affinity estimate (log intensity, higher = more binding, comparable within an allelic series)"
same,binding signal,[2],"11.1 upbm affinity estimate (log intensity, higher = more binding, comparable within an allelic series)"
AAAATCGT,binding signal,[1],"11 upbm affinity estimate (log intensity, higher = more binding, comparable within an allelic series)"
same,binding signal,[2],"10.9 upbm affinity estimate (log intensity, higher = more binding, comparable within an allelic series)"
GACCATTA,binding signal,[1],"11.8 upbm affinity estimate (log intensity, higher = more binding, comparable within an allelic series)"
same,binding signal,[2],"11.7 upbm affinity estimate (log intensity, higher = more binding, comparable within an allelic series)"
ATTTGTCC,binding signal,[1],"11.1 upbm affinity estimate (log intensity, higher = more binding, comparable within an allelic series)"
same,binding signal,[2],"11 upbm affinity estimate (log intensity, higher = more binding, comparable within an allelic series)"
AAGAATCA,binding signal,[1],"10.8 upbm affinity estimate (log intensity, higher = more binding, comparable within an allelic series)"
same,binding signal,[2],"10.6 upbm affinity estimate (log intensity, higher = more binding, comparable within an allelic series)"
AATCAGGC,binding signal,[1],"11.4 upbm affinity estimate (log intensity, higher = more binding, comparable within an allelic series)"
same,binding signal,[2],"11.2 upbm affinity estimate (log intensity, higher = more binding, comparable within an allelic series)"
GTCATCTA,binding signal,[1],"10.5 upbm affinity estimate (log intensity, higher = more binding, comparable within an allelic series)"
same,binding signal,[2],"10.4 upbm affinity estimate (log intensity, higher = more binding, comparable within an allelic series)"
ATTACTTC,binding signal,[1],"11.6 upbm affinity estimate (log intensity, higher = more binding, comparable within an allelic series)"
same,binding signal,[2],"11.5 upbm affinity estimate (log intensity, higher = more binding, comparable within an allelic series)"
AGATATCT,binding signal,[6],"10.8 upbm affinity estimate (log intensity, higher = more binding, comparable within an allelic series)"
CTCAATCC,binding signal,[1],"10.8 upbm affinity estimate (log intensity, higher = more binding, comparable within an allelic series)"
same,binding signal,[2],"10.7 upbm affinity estimate (log intensity, higher = more binding, comparable within an allelic series)"
AAACGATG,binding signal,[1],"10.6 upbm affinity estimate (log intensity, higher = more binding, comparable within an allelic series)"
ATAAATAC,binding signal,[1],"11.3 upbm affinity estimate (log intensity, higher = more binding, comparable within an allelic series)"
same,binding signal,[2],"11.3 upbm affinity estimate (log intensity, higher = more binding, comparable within an allelic series)"
ATCAAAAT,binding signal,[1],"11.2 upbm affinity estimate (log intensity, higher = more binding, comparable within an allelic series)"
same,binding signal,[2],"11.1 upbm affinity estimate (log intensity, higher = more binding, comparable within an allelic series)"
AGTTTTAT,binding signal,[4],"11.3 upbm affinity estimate (log intensity, higher = more binding, comparable within an allelic series)"
ACAGATTG,binding signal,[1],"10.8 upbm affinity estimate (log intensity, higher = more binding, comparable within an allelic series)"
same,binding signal,[2],"10.8 upbm affinity estimate (log intensity, higher = more binding, comparable within an allelic series)"
GATATGGA,binding signal,[3],"9.24 upbm affinity estimate (log intensity, higher = more binding, comparable within an allelic series)"
GTAATAAC,binding signal,[3],"10.7 upbm affinity estimate (log intensity, higher = more binding, comparable within an allelic series)"
AGTAAATA,binding signal,[7],"8.94 upbm affinity estimate (log intensity, higher = more binding, comparable within an allelic series)"
same,binding signal,[8],"8.48 upbm affinity estimate (log intensity, higher = more binding, comparable within an allelic series)"
same,binding signal,[9],"7.6 upbm affinity estimate (log intensity, higher = more binding, comparable within an allelic series)"
ACACTCGA,binding signal,[10],"12.9 upbm affinity estimate (log intensity, higher = more binding, comparable within an allelic series)"
ATTTCCTA,binding signal,[7],"7.97 upbm affinity estimate (log intensity, higher = more binding, comparable within an allelic series)"
CTTATAAC,binding signal,[3],"9.51 upbm affinity estimate (log intensity, higher = more binding, comparable within an allelic series)"
ACTCTTGA,binding signal,[10],"12.9 upbm affinity estimate (log intensity, higher = more binding, comparable within an allelic series)"
AAAATGGG,binding signal,[7],"7.94 upbm affinity estimate (log intensity, higher = more binding, comparable within an allelic series)"
ATAATTCG,binding signal,[11],"11 upbm affinity estimate (log intensity, higher = more binding, comparable within an allelic series)"
ATTGTCTC,binding signal,[7],"7.7 upbm affinity estimate (log intensity, higher = more binding, comparable within an allelic series)"
GCATTACA,binding signal,[7],"8.11 upbm affinity estimate (log intensity, higher = more binding, comparable within an allelic series)"
same,binding signal,[8],"7.66 upbm affinity estimate (log intensity, higher = more binding, comparable within an allelic series)"
AACAAGTG,binding signal,[10],"12.9 upbm affinity estimate (log intensity, higher = more binding, comparable within an allelic series)"
GGCATGAC,binding signal,[7],"6.69 upbm affinity estimate (log intensity, higher = more binding, comparable within an allelic series)"
same,binding signal,[8],"6.75 upbm affinity estimate (log intensity, higher = more binding, comparable within an allelic series)"
same,binding signal,[9],"6.7 upbm affinity estimate (log intensity, higher = more binding, comparable within an allelic series)"
AAATACAT,binding signal,[7],"8.5 upbm affinity estimate (log intensity, higher = more binding, comparable within an allelic series)"
same,binding signal,[8],"7.91 upbm affinity estimate (log intensity, higher = more binding, comparable within an allelic series)"
CCGATGGC,binding signal,[7],"6.65 upbm affinity estimate (log intensity, higher = more binding, comparable within an allelic series)"
same,binding signal,[8],"6.61 upbm affinity estimate (log intensity, higher = more binding, comparable within an allelic series)"
same,binding signal,[9],"6.61 upbm affinity estimate (log intensity, higher = more binding, comparable within an allelic series)"
